Unmarked numbers belong to inactive results. Calls of active or inactive are those of the source. Calls come from the whole dose curve; as a rule, active = well fitted activation curve with a large enough effect; inconclusive = small, poorly fitted or top-dose-only effect; inactive = no such curve, though single readings can be large or run the other way.
Assay: Confirmatory qHTS for Identification of Small Molecule Activators of Huntingtin-Antisense Promoter Activity
Settings: HEK293 HTT-AS promoter firefly luciferase reporter, 24 h; series mostly up to 57.5 µM; activity change, positive = activation: at the top concentration
Summary of the method: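 Activity normalized between vehicle control (0%) and zero RLU (-100%) from firefly luminescence (Dual-Glo). Compounds, up to 57.5 uM final, incubated 24 h at 37C on HEK293 reporter cells plated 24 h earlier.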
Potency is the fitted concentration of half-maximal effect.

With `CCN(Cc1ccccc1)C(=O)c1cc(-c2ccccc2)n[nH]1` the Potency was 0.953 µM (active).
For `O=c1c(-c2ccc(O)cc2)coc2cc(O)ccc12`, the Potency was 8.49 µM (active).
In the case of `CCc1ccc2c(c1)-c1ccccc1S(=O)(=O)N2CC(=O)N1CCC(C)CC1`, the Potency is reported as 12 µM (active).

In order of falling “activity change, positive = activation” value:
1. COc1cc(CCC(=O)NCc2ccc3c(c2)CCN3C(=O)c2ccccc2)cc(OC)c1OC  -12.6%
2. COc1ccccc1NC(=O)CSc1nnc2c(n1)[nH]c1ccccc12  -24.4%
3. CCN1C(=O)c2ccccc2Sc2ccc(NC(=O)Nc3ccccc3OC)cc21  -26.7%
4. COc1cc(Cn2c(=O)oc3ccc(C)cc32)ccc1OCCC(C)C  -26.9%
5. COc1ccc(CCNC(=O)c2c(C)nn(-c3ccc(F)cc3)c2-n2cccc2)cc1OC  -32.3%
6. COc1ccc(C(=O)CN2CCN(S(=O)(=O)c3ccc(C(C)C)cc3)CC2)cc1  -34.7%
7. COc1cc(OC)c(OC)cc1CN1CCc2nc(N3CCN(c4ncccn4)CC3)ncc2C1  -35.1%
8. CCCCN(CC)C(=O)C1CCC(CNS(=O)(=O)c2cccc3nsnc23)CC1 (stereo not drawn)  -35.2%
9. Cc1ccccc1CNC(=O)c1ccc(-c2nc(CS(=O)(=O)c3ccccc3)c(C)o2)cc1  -41.5%
10. C1=CCOCc2cc(ccc2OCCN2CCCC2)Nc2nccc(n2)-c2cccc(c2)OCC1  -41.6%
11. COc1ccc(S(=O)(=O)c2cc3cc(C(C)(C)C)cc(O)c3oc2=O)cc1  -42.7%
12. CCOc1ccc(CCNC(=O)CSCc2nc(-c3cccc(C)c3)oc2C)cc1OCC  -46.9%
13. CC(=O)N1CCCc2cc(S(=O)(=O)N3CCCC(C(=O)N4CCN(c5ccccc5)CC4)C3)ccc21 (stereo not drawn)  -51.9%
14. COc1ccc(N(Cc2ccccc2)C(=O)c2nc(SC)ncc2Cl)cc1  -54%
15. Cc1cc(Cl)ccc1OCC(=O)N1CCC(c2nc3ccccc3s2)CC1  -58.1%
16. CCOC(=O)c1ccc(N2C(=O)c3[nH]nc(-c4ccccc4)c3C2c2cccs2)cc1 (stereo not drawn)  -63.4%
17. COc1ccccc1N1CCN(C(CNC(=O)C(=O)NCc2ccc(C)cc2)c2cccnc2)CC1 (stereo not drawn)  -81.1%
18. COc1cc2ccccc2cc1C(=O)N1CCN(c2nc3ccc(F)cc3s2)CC1  -89.3%
19. Cc1oc(-c2ccc(C(=O)Nc3cccc(C(F)(F)F)c3)cc2)nc1CSc1ccccc1  -90.4%
20. CCOc1ccc(CCNc2ncnc3onc(C)c23)cc1OCC  -93.1%
